Experimental data as given in the supplement of paper PMC9337992.
± gives the standard deviation of the averaged measurements.

Experiments:
Test in all cases: cell proliferation (confluence) relative to DMSO control; higher = less growth inhibition
Conditions in all cases: 5 uM; 6 d
BT549 = test system: BT549
Outline: (§1)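 Confluence of triple-negative breast cancer cell lines was measured by phase-contrast imaging on an IncuCyte ZOOM and normalised to DMSO-only wells. Cells went into 384-well plates at 500 per well and, after adhering, were exposed to epigenetic chemical probes in DMSO at a final 5 μM for 6 d. A ×10 objective was used, and images were analysed with Incucyte 2016 software.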

CAL120 = test system: CAL120
Outline: as §1

HCC1143 = test system: HCC1143
Outline: as §1

HCC1395 = test system: HCC1395
Outline: as §1

HCC153 = test system: HCC153
Outline: as §1

HCC1806 = test system: HCC1806
Outline: as §1

HCC38 = test system: HCC38
Outline: as §1

HCC70 = test system: HCC70
Outline: as §1

Hs578-T = test system: Hs578-T
Outline: as §1

MB157 = test system: MB157
Outline: as §1

SUM149-PT = test system: SUM149-PT
Outline: as §1

SUM159-PT = test system: SUM159-PT
Outline: as §1

CCn1cc(-c2cccc(C(F)(F)F)c2)c2sc(C(=N)NC3CCS(=O)(=O)CC3)cc2c1=O
cell proliferation (BT549): 99.17 ± 0.79%
cell proliferation (CAL120): 98.86 ± 0.38%
cell proliferation (HCC1143): 98.69 ± 0.74%
cell proliferation (HCC1395): 99.948 ± 0.021%
cell proliferation (HCC153): 44.8 ± 4%
cell proliferation (HCC1806): 78.6 ± 12%
cell proliferation (HCC38): 98.94 ± 0.64%
cell proliferation (HCC70): 96.7 ± 3.6%
cell proliferation (Hs578-T): 99.5 ± 0.38%
cell proliferation (MB157): 71.8 ± 6.5%
cell proliferation (SUM149-PT): 23.9 ± 2.3%
cell proliferation (SUM159-PT): 99.974 ± 0.019%

CCCc1cc(C)n(C)c(=O)c1CN(C)C(=O)c1cc(-c2ccc(N3CCN(C(C)C)CC3)nc2)cc2c1cnn2C(C)C
cell proliferation (BT549): 99.971 ± 0.015%
cell proliferation (CAL120): 93.4 ± 3.8%
cell proliferation (HCC1143): 99.3 ± 0.59%
cell proliferation (HCC1395): 99.983 ± 0.016%
cell proliferation (HCC153): 84.6 ± 3.8%
cell proliferation (HCC1806): 99.889 ± 0.049%
cell proliferation (HCC38): 99.77 ± 0.13%
cell proliferation (HCC70): 97.3 ± 2.3%
cell proliferation (Hs578-T): 97.89 ± 0.81%
cell proliferation (MB157): 87.5 ± 6.8%
cell proliferation (SUM149-PT): 84.2 ± 10%
cell proliferation (SUM159-PT): 99.997 ± 0.0012%

O=C(NC[C@H](O)CN1CCc2ccccc2C1)c1ccnc(NC2CCC2)c1
cell proliferation (BT549): 81.4 ± 7.7%
cell proliferation (CAL120): 90 ± 7.5%
cell proliferation (HCC1143): 75.1 ± 4.7%
cell proliferation (HCC1395): 99.47 ± 0.48%
cell proliferation (HCC153): 37.2 ± 9.6%
cell proliferation (HCC1806): 37.5 ± 4.5%
cell proliferation (HCC38): 67.8 ± 1.2%
cell proliferation (HCC70): 95 ± 2%
cell proliferation (Hs578-T): 89.7 ± 4.3%
cell proliferation (MB157): 66.5 ± 2.1%
cell proliferation (SUM149-PT): 36.7 ± 2.9%
cell proliferation (SUM159-PT): 99.876 ± 0.038%

COc1cc2c(NC3CCN(C(C)C)CC3)nc(C3CCCCC3)nc2cc1OCCCN1CCCC1
cell proliferation (BT549): 99.51 ± 0.12%
cell proliferation (CAL120): 81.6 ± 8.8%
cell proliferation (HCC1143): 98.93 ± 0.9%
cell proliferation (HCC1395): 99.3 ± 0.76%
cell proliferation (HCC153): 89 ± 4.7%
cell proliferation (HCC1806): 99.53 ± 0.2%
cell proliferation (HCC38): 99.86 ± 0.072%
cell proliferation (HCC70): 98.64 ± 0.65%
cell proliferation (Hs578-T): 98.1 ± 1.1%
cell proliferation (MB157): 67.8 ± 16%
cell proliferation (SUM149-PT): 91.8 ± 8.8%
cell proliferation (SUM159-PT): 99.996 ± 0.0018%

Cn1cc(CCn2cnc(-c3cnn(C)c3)c2-c2ccc(C#N)cc2)cn1
cell proliferation (BT549): 98.99 ± 0.43%
cell proliferation (CAL120): 97.56 ± 0.71%
cell proliferation (HCC1143): 98.1 ± 2.2%
cell proliferation (HCC1395): 99.977 ± 0.017%
cell proliferation (HCC153): 58.1 ± 13%
cell proliferation (HCC1806): 76.7 ± 11%
cell proliferation (HCC38): 99.38 ± 0.67%
cell proliferation (HCC70): 85.1 ± 8.9%
cell proliferation (Hs578-T): 97.89 ± 0.77%
cell proliferation (MB157): 62.6 ± 28%
cell proliferation (SUM149-PT): 92.6 ± 3.4%
cell proliferation (SUM159-PT): 99.988 ± 0.012%

CNCCN1CCC(OCc2ccccc2)CC1
cell proliferation (BT549): 98.25 ± 0.81%
cell proliferation (CAL120): 97.25 ± 0.95%
cell proliferation (HCC1143): 96.6 ± 1.6%
cell proliferation (HCC1395): 99.984 ± 0.0095%
cell proliferation (HCC153): 60.3 ± 10%
cell proliferation (HCC1806): 73.6 ± 7.1%
cell proliferation (HCC38): 99.63 ± 0.28%
cell proliferation (HCC70): 88.5 ± 12%
cell proliferation (Hs578-T): 97.85 ± 0.92%
cell proliferation (MB157): 93.3 ± 5.4%
cell proliferation (SUM149-PT): 72.8 ± 18%
cell proliferation (SUM159-PT): 99.906 ± 0.052%

CN(C)[C@H]1CN(C2CCc3cccc(F)c32)C[C@@H]1c1ccc(N2CCN(S(C)(=O)=O)CC2)cc1 (some centres not stated)
cell proliferation (BT549): 99.839 ± 0.071%
cell proliferation (CAL120): 91.9 ± 3.3%
cell proliferation (HCC1143): 99.22 ± 0.33%
cell proliferation (HCC1395): 99.91 ± 0.14%
cell proliferation (HCC153): 83.7 ± 2.5%
cell proliferation (HCC1806): 99.14 ± 0.58%
cell proliferation (HCC38): 99.71 ± 0.21%
cell proliferation (HCC70): 82.3 ± 13%
cell proliferation (Hs578-T): 97.33 ± 0.62%
cell proliferation (MB157): 91.6 ± 4.3%
cell proliferation (SUM149-PT): 87.8 ± 10%
cell proliferation (SUM159-PT): 99.996 ± 0.0017%

Cc1cc(=O)n(C)c2cc(N3C(=O)CC[C@H](NS(=O)(=O)CC(C)C)[C@H]3c3ccc(Cl)cc3)ccc12
cell proliferation (BT549): 98.62 ± 0.82%
cell proliferation (CAL120): 98.85 ± 0.5%
cell proliferation (HCC1143): 99.53 ± 0.27%
cell proliferation (HCC1395): 99.99 ± 0.01%
cell proliferation (HCC153): 55.4 ± 11%
cell proliferation (HCC1806): 81.7 ± 5.8%
cell proliferation (HCC38): 99.02 ± 0.89%
cell proliferation (HCC70): 85.8 ± 9.3%
cell proliferation (Hs578-T): 98.75 ± 0.26%
cell proliferation (MB157): 71 ± 19%
cell proliferation (SUM149-PT): 82.6 ± 16%
cell proliferation (SUM159-PT): 99.951 ± 0.055%

CCOC(=O)CCNc1cc(N2CCc3ccccc3CC2)nc(-c2ccccn2)n1
cell proliferation (BT549): 28.2 ± 3.8%
cell proliferation (CAL120): 22.3 ± 2.1%
cell proliferation (HCC1143): 60.8 ± 4.6%
cell proliferation (HCC1395): 40.6 ± 9.5%
cell proliferation (HCC153): 21.3 ± 3.7%
cell proliferation (HCC1806): 27.9 ± 4.9%
cell proliferation (HCC38): 23.1 ± 5%
cell proliferation (HCC70): 66 ± 12%
cell proliferation (Hs578-T): 68.5 ± 11%
cell proliferation (MB157): 33.6 ± 8.3%
cell proliferation (SUM149-PT): 10.2 ± 3.8%
cell proliferation (SUM159-PT): 94.72 ± 0.36%

COc1ccccc1S(=O)(=O)Nc1ccc2c(c1)CN(C)C(=O)N2
cell proliferation (BT549): 95.7 ± 1.4%
cell proliferation (CAL120): 50.1 ± 11%
cell proliferation (HCC1143): 97.21 ± 0.84%
cell proliferation (HCC1395): 98.12 ± 0.25%
cell proliferation (HCC153): 59.7 ± 1.8%
cell proliferation (HCC1806): 38.5 ± 27%
cell proliferation (HCC38): 35.2 ± 7.6%
cell proliferation (HCC70): 81.7 ± 7.9%
cell proliferation (Hs578-T): 47.7 ± 1.6%
cell proliferation (MB157): 50.9 ± 5.5%
cell proliferation (SUM149-PT): 20.8 ± 3.4%
cell proliferation (SUM159-PT): 97.92 ± 0.3%

CC[C@H](C)n1cc(C)c2c(C(=O)NCc3c(C)cc(C)[nH]c3=O)cc(-c3ccc(N4CCNCC4)nc3)cc21
cell proliferation (BT549): 98.6 ± 2.6%
cell proliferation (CAL120): 91.6 ± 5.4%
cell proliferation (HCC1143): 99.53 ± 0.32%
cell proliferation (HCC1395): 99.996 ± 0.0038%
cell proliferation (HCC153): 87.9 ± 3.7%
cell proliferation (HCC1806): 99.846 ± 0.034%
cell proliferation (HCC38): 99.825 ± 0.095%
cell proliferation (HCC70): 82 ± 8.6%
cell proliferation (Hs578-T): 97.8 ± 1.3%
cell proliferation (MB157): 79.1 ± 14%
cell proliferation (SUM149-PT): 90.3 ± 4.3%
cell proliferation (SUM159-PT): 99.995 ± 0.00082%

CCOC(=O)CCNc1cc(N2CCc3ccccc3CC2)nc(-c2cccnc2)n1
cell proliferation (BT549): 99.38 ± 0.4%
cell proliferation (CAL120): 94.6 ± 4.8%
cell proliferation (HCC1143): 99.33 ± 0.49%
cell proliferation (HCC1395): 99.887 ± 0.094%
cell proliferation (HCC153): 82.7 ± 3.2%
cell proliferation (HCC1806): 99.75 ± 0.15%
cell proliferation (HCC38): 99.31 ± 0.31%
cell proliferation (HCC70): 98 ± 1.6%
cell proliferation (Hs578-T): 96.1 ± 2.3%
cell proliferation (MB157): 96.1 ± 2.9%
cell proliferation (SUM149-PT): 96 ± 3.5%
cell proliferation (SUM159-PT): 99.982 ± 0.0074%

CC(C)Oc1ccc(-c2c[nH]cc2CN(C)CCN)cc1
cell proliferation (BT549): 90.4 ± 3.7%
cell proliferation (CAL120): 99.34 ± 0.54%
cell proliferation (HCC1143): 97.6 ± 0.99%
cell proliferation (HCC1395): 99.982 ± 0.016%
cell proliferation (HCC153): 59.3 ± 2.6%
cell proliferation (HCC1806): 80.7 ± 11%
cell proliferation (HCC38): 99.56 ± 0.26%
cell proliferation (HCC70): 94.5 ± 2.1%
cell proliferation (Hs578-T): 95.4 ± 1.7%
cell proliferation (MB157): 93.7 ± 4.8%
cell proliferation (SUM149-PT): 67.6 ± 13%
cell proliferation (SUM159-PT): 99.843 ± 0.074%

Clc1cc2c(NC3CCCC3)nnc(-c3ccncc3)c2cc1Cl
cell proliferation (BT549): 99.863 ± 0.055%
cell proliferation (CAL120): 83.4 ± 7.1%
cell proliferation (HCC1143): 99.1 ± 1.1%
cell proliferation (HCC1395): 99.965 ± 0.029%
cell proliferation (HCC153): 87.7 ± 5.4%
cell proliferation (HCC1806): 98.95 ± 0.87%
cell proliferation (HCC38): 99.63 ± 0.21%
cell proliferation (HCC70): 99.12 ± 0.58%
cell proliferation (Hs578-T): 97.48 ± 0.54%
cell proliferation (MB157): 98.8 ± 1.5%
cell proliferation (SUM149-PT): 64.6 ± 19%
cell proliferation (SUM159-PT): 99.992 ± 0.0029%

O=C(NCC(=O)N1CCCC1)Nc1ccc2cnccc2c1
cell proliferation (BT549): 97.4 ± 1.4%
cell proliferation (CAL120): 98.79 ± 0.98%
cell proliferation (HCC1143): 97.5 ± 2%
cell proliferation (HCC1395): 99.815 ± 0.096%
cell proliferation (HCC153): 63 ± 9.2%
cell proliferation (HCC1806): 82.8 ± 2.7%
cell proliferation (HCC38): 99.873 ± 0.048%
cell proliferation (HCC70): 94.9 ± 5.1%
cell proliferation (Hs578-T): 96.4 ± 1.6%
cell proliferation (MB157): 94.3 ± 5.8%
cell proliferation (SUM149-PT): 76.9 ± 9.1%
cell proliferation (SUM159-PT): 99.995 ± 0.0035%

O=C([C@@H](Cc1cccc(C(F)(F)F)c1)NS(=O)(=O)c1cc(F)c2c(c1)CCNC2)N1CCCC1
cell proliferation (BT549): 98.6 ± 1.6%
cell proliferation (CAL120): 97.2 ± 1.3%
cell proliferation (HCC1143): 97.9 ± 1.8%
cell proliferation (HCC1395): 99.978 ± 0.021%
cell proliferation (HCC153): 79.2 ± 12%
cell proliferation (HCC1806): 86.9 ± 14%
cell proliferation (HCC38): 99.44 ± 0.59%
cell proliferation (HCC70): 96.1 ± 2.5%
cell proliferation (Hs578-T): 94.3 ± 4.3%
cell proliferation (MB157): 82.3 ± 15%
cell proliferation (SUM149-PT): 87.4 ± 7.1%
cell proliferation (SUM159-PT): 99.992 ± 0.0088%
